A short description of assay [1]: compounds binding Alexa647 anti-His antibody – biochemical, small-molecule microarray, 635 nm fluorescence, artefact control for SMM control protein annotation, primary screen (AID 1128).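 Note: score merges feature fluorescence with signal-to-noise for each printed compound spot.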 Particulars: higher = more signal.
Assay [2] concerns Human papillomavirus type 1a E7 protein (residues 1-88). As to the kind of experiment: HPV1a E7 small-molecule binders, primary screen, biochemical, small-molecule microarray, residues 1-88, 635 nm (AID 1129). The note with it: small-molecule microarray binding, fluorescence 635 nm; higher = more signal.
Assay [3] concerns the target Focal adhesion kinase 1 (Homo sapiens) (UniProt Q05397). As to the kind of experiment: PTK2 protein binding on printed compound slides – biochemical, small-molecule microarray, 635/667 nm fluorescence, BSA, DTT, primary screen (AID 1130).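 Note: composite of spot emission at 667 nm and signal to noise over triplicate slides.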 The note with it: 635 nm fluorescence, higher = more signal.
The test system of assay [4] is Fibrinogen (Alexa647-labelled). As to the kind of experiment: Alexa647-fibrinogen binding to printed small molecules – biochemical, small-molecule microarray, 635/667 nm fluorescence, artefact control for SMM control-protein annotation, profiling panel (AID 1131).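 Note: z-score merges 667 nm fluorescence with per-spot signal-to-noise over triplicate slides.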 The note with it: fibrinogen-A647 binding fluorescence, higher = more signal.
Assay [5] deals with Follistatin (Homo sapiens) (UniProt P19883). As to the kind of experiment: FST protein binding to printed compounds – biochemical, small-molecule microarray, 635/667 nm fluorescence, primary screen (AID 1132). Particulars: 635 nm fluorescence, higher = more signal.
Chain of Follistatin (Homo sapiens) (P19883 whole entry, looked up): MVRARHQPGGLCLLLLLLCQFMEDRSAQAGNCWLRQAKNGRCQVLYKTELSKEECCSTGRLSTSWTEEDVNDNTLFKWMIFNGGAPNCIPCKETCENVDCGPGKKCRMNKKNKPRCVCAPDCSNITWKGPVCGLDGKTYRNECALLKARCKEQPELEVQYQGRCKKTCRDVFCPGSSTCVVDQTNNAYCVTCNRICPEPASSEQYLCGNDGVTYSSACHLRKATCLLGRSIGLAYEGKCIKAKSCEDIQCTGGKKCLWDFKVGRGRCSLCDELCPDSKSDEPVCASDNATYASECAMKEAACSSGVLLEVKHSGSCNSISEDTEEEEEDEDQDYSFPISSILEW
For assay [6], the target named is Fibroblast growth factor 2 (Homo sapiens) (UniProt P09038). As to the kind of experiment: basic fibroblast growth factor binding to printed compounds – biochemical, small-molecule microarray, 635/667 nm fluorescence, primary screen (AID 1133). Particulars: FGF2, fluorescence 635/667, higher = more signal.
Chain of Fibroblast growth factor 2 (Homo sapiens) (P09038 whole entry, looked up): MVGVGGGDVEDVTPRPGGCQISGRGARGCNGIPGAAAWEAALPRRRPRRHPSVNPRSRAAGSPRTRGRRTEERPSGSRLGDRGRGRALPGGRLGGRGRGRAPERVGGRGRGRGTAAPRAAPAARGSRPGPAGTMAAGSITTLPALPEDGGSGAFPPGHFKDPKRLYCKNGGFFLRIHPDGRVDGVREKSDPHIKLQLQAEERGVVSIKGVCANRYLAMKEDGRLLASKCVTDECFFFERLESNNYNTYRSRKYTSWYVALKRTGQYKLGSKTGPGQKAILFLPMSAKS
Assay [7] in a line: JC-1 mitochondrial potential readout, lung cancer cells – cell-based, A549, JC-1 fluorescence, basal, 24 h, 100 nL, profiling panel (AID 1138).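 Note: A549 lung adenocarcinoma cells under basal conditions with no added stimulus; test concentration not given here.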 The note with it: higher = more signal.
In a further assay the test system is Lefty1. As to the kind of experiment: Lefty1 protein binding to printed compounds – biochemical, small-molecule microarray, 635/667 nm fluorescence, primary screen (AID 1139). Particulars: fluorescence 635/667, higher = more signal.
The subject of assay [8] is wheat germ agglutinin (Triticum aestivum), Alexa647-labelled. As to the kind of experiment: Alexa647-WGA lectin binding to printed small molecules – biochemical, small-molecule microarray, 635/667 nm fluorescence, artefact control for SMM control-protein annotation, profiling panel (AID 1140).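 Note: score merges 667 nm feature emission with signal to noise over triplicate slides.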 The note with it: WGA-A647 binding, 635 nm fluorescence, higher = more signal.

Assay [9] deals with Luciferin 4-monooxygenase (Photinus pyralis) (UniProt P08659). As to the kind of experiment: inhibition of purified Photinus pyralis luciferase – biochemical, luminescence, purified enzyme, 2006 set, primary screen (AID 1141).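 Note: cell-free assay with purified firefly luciferase at 100 ng per well in PBS; test concentration not given here.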 Particulars: purified firefly luciferase, SteadyGlo luminescence, 30 min; higher = more signal, called active from +8 up or from −8 down.
Chain of Luciferin 4-monooxygenase (Photinus pyralis) (P08659 whole entry, looked up): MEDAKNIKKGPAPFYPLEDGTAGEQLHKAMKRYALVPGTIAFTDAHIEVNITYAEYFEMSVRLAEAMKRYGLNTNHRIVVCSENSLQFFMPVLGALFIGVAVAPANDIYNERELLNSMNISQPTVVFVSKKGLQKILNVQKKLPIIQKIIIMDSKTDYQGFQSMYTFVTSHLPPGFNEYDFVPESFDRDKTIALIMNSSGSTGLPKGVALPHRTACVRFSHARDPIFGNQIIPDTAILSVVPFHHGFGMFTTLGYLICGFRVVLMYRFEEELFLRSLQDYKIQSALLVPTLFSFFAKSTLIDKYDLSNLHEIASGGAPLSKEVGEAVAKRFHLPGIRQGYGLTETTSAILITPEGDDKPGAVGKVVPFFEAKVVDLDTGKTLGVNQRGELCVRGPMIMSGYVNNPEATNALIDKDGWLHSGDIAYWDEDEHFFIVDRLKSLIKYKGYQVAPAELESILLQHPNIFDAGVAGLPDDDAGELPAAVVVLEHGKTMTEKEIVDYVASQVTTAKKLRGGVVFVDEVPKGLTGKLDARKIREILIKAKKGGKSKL
The subject of assay [10] is Wnt5a (protein binding on small-molecule microarray). As to the kind of experiment: small molecules binding Wnt5a protein – biophysical, small-molecule microarray, 635/667 nm fluorescence, primary screen (AID 1142).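 Note: fluorescence read at 667 nm with signal to noise per printed feature.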 Particulars: 635 nm fluorescence, higher = more signal.
The nature of assay [11]: ATP-based viability of Huh7 replicon cells – cell-based, CellTiter-Glo luminescence, basal, 48 h, cytotoxicity control for HCV replication inhibitor project, primary screen (AID 1143).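 Note: Huh7 hepatoma cells carrying a hepatitis C replication reporter with no stimulus; test concentration not given here.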 Particulars: higher = more signal, called active from +8 up or from −8 down.
Assay [12] is described as follows: Pseudomonas biofilm growth suppression – PAO1 strain, BacTiter-Glo luminescence, LB-PBS, primary screen (AID 1144). The note with it: P. aeruginosa PAO1 biofilm, 12 h, higher = more signal.
Assay [13] can be described thus: basal CRE-LacZ reporter activity in PC12 – cell-based, unstimulated, primary screen (AID 1145). The note with it: no forskolin, luminescence, 4.5 h, higher = more signal, called active from +8 up or from −8 down.
Assay [14] in a line: forskolin-driven CRE-LacZ activity in PC12 – cell-based, CRE-LacZ reporter, forskolin-stimulated, primary screen (AID 1146).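 Note: PC12 cells with 6xCRE LacZ reporter stimulated by forskolin 10 µM; beta-galactosidase reporter signal reflecting CREB driven transcription.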 Particulars: luminescence, 4.5 h, higher = more signal, called active from +8 up or from −8 down.
Assay [15] addresses Streptavidin (Streptomyces avidinii) (UniProt P22629). As to the kind of experiment: compounds binding control protein streptavidin – biophysical, small-molecule microarray, 635/667 nm fluorescence, artefact control for SMM compound annotation, primary screen (AID 1147).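 Note: signal reflects streptavidin binding to arrayed compounds as a control protein.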 The note with it: higher = more signal.
Assay [16] can be described thus: probe aInhba binding on compound microarray – biochemical, small-molecule microarray, 635/667 nm fluorescence, primary screen (AID 1148).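 Note: score merges 667nm spot fluorescence with signal-to-noise for antibody binding to printed compounds.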 Particulars: higher = more signal.
For assay [17], the target named is Torsin-1A (Homo sapiens) (UniProt O14656). As to the kind of experiment: TOR1A wild-type binding on microarray – cell lysate, small-molecule microarray, lysate, 635/667 nm, primary screen (AID 1149). Particulars: COS7 hTOR1A-WT lysate, 635 nm fluorescence, higher = more signal.
Chain of Torsin-1A (Homo sapiens) (O14656 whole entry, looked up): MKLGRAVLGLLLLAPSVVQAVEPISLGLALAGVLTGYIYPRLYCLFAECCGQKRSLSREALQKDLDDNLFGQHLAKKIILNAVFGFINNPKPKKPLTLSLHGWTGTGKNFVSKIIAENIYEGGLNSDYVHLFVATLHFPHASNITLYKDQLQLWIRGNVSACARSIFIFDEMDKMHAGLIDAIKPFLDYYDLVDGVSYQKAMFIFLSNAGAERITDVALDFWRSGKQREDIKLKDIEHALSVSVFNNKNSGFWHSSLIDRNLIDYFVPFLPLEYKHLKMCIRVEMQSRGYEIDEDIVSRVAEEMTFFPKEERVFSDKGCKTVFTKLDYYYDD
The target is the same in assay [18]. As to the kind of experiment: torsin A mutant lysate binding on microarrays – cell lysate, small-molecule microarray, COS7 lysate, 635/667 nm fluorescence, primary screen (AID 1150).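 Note: score pools 667 nm emission and signal to noise measuring lysate protein binding.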 The note with it: COS7 hTOR1A mutant lysate, 635 nm fluorescence, higher = more signal.
For assay [19], the system named is Sonic hedgehog protein (Shh). As to the kind of experiment: Sonic hedgehog microarray binding compounds – biochemical, small-molecule microarray, 635/667 nm fluorescence, primary screen (AID 1151).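 Note: Shh protein binding to compounds spotted on small-molecule microarray slides; score combines spot fluorescence intensity with signal-to-noise across triplicate slides.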 The note with it: 635 nm fluorescence, higher = more signal.

Active and inactive are the calls of the source. Unless noted, the rule behind the calls is not given here.

Chain of Focal adhesion kinase 1 (Homo sapiens) (Q05397 whole entry, looked up): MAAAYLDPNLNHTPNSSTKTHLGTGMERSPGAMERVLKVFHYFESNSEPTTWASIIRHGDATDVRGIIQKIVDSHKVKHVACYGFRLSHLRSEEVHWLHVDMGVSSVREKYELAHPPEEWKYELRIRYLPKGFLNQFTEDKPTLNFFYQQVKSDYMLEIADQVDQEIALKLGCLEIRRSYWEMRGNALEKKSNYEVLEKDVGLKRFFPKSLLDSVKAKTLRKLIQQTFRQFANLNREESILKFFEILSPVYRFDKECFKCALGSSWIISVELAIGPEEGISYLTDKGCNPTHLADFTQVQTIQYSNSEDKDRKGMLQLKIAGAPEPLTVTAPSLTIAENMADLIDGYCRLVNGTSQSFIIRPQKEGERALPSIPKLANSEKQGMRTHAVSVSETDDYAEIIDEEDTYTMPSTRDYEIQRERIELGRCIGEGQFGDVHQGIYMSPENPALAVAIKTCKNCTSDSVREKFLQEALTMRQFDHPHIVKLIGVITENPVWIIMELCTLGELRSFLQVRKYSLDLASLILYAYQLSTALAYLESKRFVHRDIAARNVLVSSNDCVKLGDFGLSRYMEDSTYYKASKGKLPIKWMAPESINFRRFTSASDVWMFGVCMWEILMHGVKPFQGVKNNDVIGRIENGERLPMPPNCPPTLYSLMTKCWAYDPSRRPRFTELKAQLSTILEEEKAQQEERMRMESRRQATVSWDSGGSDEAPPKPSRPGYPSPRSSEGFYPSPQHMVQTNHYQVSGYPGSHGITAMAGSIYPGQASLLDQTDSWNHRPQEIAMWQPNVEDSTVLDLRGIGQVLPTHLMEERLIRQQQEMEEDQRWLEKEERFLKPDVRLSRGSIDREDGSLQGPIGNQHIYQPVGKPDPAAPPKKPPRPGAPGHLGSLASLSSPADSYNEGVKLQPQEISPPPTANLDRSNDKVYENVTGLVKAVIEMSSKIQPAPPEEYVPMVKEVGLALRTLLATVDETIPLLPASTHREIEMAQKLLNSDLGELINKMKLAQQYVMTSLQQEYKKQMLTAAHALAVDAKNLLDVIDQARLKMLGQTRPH
Chain of Streptavidin (Streptomyces avidinii) (P22629 whole entry, looked up): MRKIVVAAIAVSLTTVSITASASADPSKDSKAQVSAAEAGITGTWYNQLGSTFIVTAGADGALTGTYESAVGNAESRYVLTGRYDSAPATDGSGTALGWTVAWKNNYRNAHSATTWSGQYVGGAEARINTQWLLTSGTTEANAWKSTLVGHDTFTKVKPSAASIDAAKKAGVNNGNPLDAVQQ

Take `Cc1c(NC(=O)CC#N)c(=O)n(-c2ccccc2)n1C`: the composite z-score in [1] worked out at 0.514; in assay [2], 0.469; in assay [3], 0.616; in [4], 0.134; in assay [5], 0.116; in assay [6], 0.291. In addition, the composite z-score in the assay with Lefty1 was 0.645; in assay [8] it was 0.114; in assay [10], 0.0101; in assay [15] it was -0.347; in [16] it was -0.179; with Torsin-1A (Homo sapiens) [17] it was 0.362. Besides, the values for the composite z-score (with Torsin-1A (Homo sapiens) [18]; in assay [19]) were -0.0384 and 0.642, respectively. Further, the z-score in assay [7] was 0.385; in assay [9], 0.551 (inactive); in assay [11], -2.39 (inactive); in assay [12], -0.739 (inactive); in [13] it was -0.671 (inactive); in assay [14], -0.832 (inactive).

As for `COC(=O)[C@@]1(Cc2ccc(F)cc2)[C@H]2c3cc(C(=O)N(C)C)n(CCc4ccccn4)c3C[C@H]2CN1C(=O)c1ccccc1`, the composite z-score in assay [1] is 1.47; in assay [2], 1.25; in assay [3], 0.994; in assay [4] it was 0.0039; in [5], 0.78; in assay [6] it was 0.0791. Besides, the composite z-score in the assay with Lefty1 was 0.221; in assay [8], -0.108; in [10] it was 1.9; in assay [15] it was -0.0936; in [16], 1.14; in the assay with Torsin-1A (Homo sapiens) [17], 1.23. Besides, the figures for the composite z-score (with Torsin-1A (Homo sapiens) [18]; in [19]) were 0.948 and -0.154, respectively. For the same compound, the z-score in [7] is -0.201; in assay [9] it was 2.76 (inactive); in assay [11], -1.86 (inactive); in assay [12], -0.604 (inactive); in [13], 0.39 (inactive); in assay [14] it was -0.038 (inactive).

On to `COc1cc(CO)ccc1OC(C)=O`, for which the composite z-score in assay [1] is 0.529; in [2], 0.741; in assay [3], 0.315; in assay [4] it was 0.555; in [5], 1.07; in assay [6] it was 0.502. Further, the composite z-score in the assay with Lefty1 was 0.636; in assay [8], 0.243; in assay [10], 0.226; in [15], 0.683; in [16], -0.308; with Torsin-1A (Homo sapiens) [17] it was 0.867. Further, the composite z-score in the assay with Torsin-1A (Homo sapiens) [18] stood at 0.388; in assay [19], 1.05. Besides, the z-score in assay [7] was 1.54; in assay [9] it was -0.743 (inactive); in assay [11] it was -2.07 (inactive); in assay [12], -0.433 (inactive); in assay [13], 0.0918 (inactive); in assay [14], -0.874 (inactive).

With `COC(=O)[C@@]1(Cc2ccc(F)cc2)[C@H]2c3cc(C(=O)N4CCCC4)n(Cc4cccc5ccccc45)c3C[C@H]2CN1C(=O)c1ccccc1`, the composite z-score in [1] was 1.98; in assay [2], 1.28; in assay [3] it was 2.08; in assay [4], 0.83; in assay [5] it was 0.0834; in assay [6] it was -0.426. The composite z-score is -0.0668 in the assay on Lefty1; 1.06 in assay [8]; 0.255 in [10]; 0.95 in assay [15]; 0.434 in [16]; 0.341 in the assay with Torsin-1A (Homo sapiens) [17]. The composite z-score in the assay with Torsin-1A (Homo sapiens) [18] is -0.0286; in [19], -0.408. Moreover, the z-score in [7] was 0.917; in [9], 0.943 (inactive); in [11], -1.8 (inactive); in [12] it was 0.233 (inactive); in [13] it was 0.397 (inactive); in [14], 0.422 (inactive).

For `CCOC(=O)C1=CCC(c2ccc(C#N)cc2)N(S(=O)(=O)c2ccc(C)cc2)C1` (stereo not given), the composite z-score came out at 1.64 in assay [1]; 1.2 in assay [2]; 0.047 in [3]; 0.824 in [4]; 0.552 in assay [5]; 0.168 in assay [6]. The composite z-score in the assay on Lefty1 is -0.303; in [8], 1.19; in [10] it was 0.445; in assay [15] it was 1.87; in assay [16] it was 0.211; with Torsin-1A (Homo sapiens) [17], 0.375. Further, the values for the composite z-score (with Torsin-1A (Homo sapiens) [18]; in [19]) were 0.709 and 0.409, respectively. In addition, the z-score is -0.142 in assay [7]; 0.115 (inactive) in assay [9]; -4.77 (inactive) in assay [11]; -0.0317 (inactive) in [12]; 0.22 (inactive) in [13]; -0.986 (inactive) in assay [14].

Values taken from PubChem BioAssay.
